Tests used:
Test in all cases: log2 ratio of Biotin-Ahx-Ub-VS probe labelling (fragment/DMSO); higher = less target engagement (more negative = stronger competition), active = hit call of the paper (q ≤ 0.05, log2 ratio ≤ -1)
Conditions in all cases: compound concentration: 200 uM; treatment time: 3 h
USP42 = molecular target: T1, USP42 (UniProt Q9H9J4)
T1 sequence (whole entry): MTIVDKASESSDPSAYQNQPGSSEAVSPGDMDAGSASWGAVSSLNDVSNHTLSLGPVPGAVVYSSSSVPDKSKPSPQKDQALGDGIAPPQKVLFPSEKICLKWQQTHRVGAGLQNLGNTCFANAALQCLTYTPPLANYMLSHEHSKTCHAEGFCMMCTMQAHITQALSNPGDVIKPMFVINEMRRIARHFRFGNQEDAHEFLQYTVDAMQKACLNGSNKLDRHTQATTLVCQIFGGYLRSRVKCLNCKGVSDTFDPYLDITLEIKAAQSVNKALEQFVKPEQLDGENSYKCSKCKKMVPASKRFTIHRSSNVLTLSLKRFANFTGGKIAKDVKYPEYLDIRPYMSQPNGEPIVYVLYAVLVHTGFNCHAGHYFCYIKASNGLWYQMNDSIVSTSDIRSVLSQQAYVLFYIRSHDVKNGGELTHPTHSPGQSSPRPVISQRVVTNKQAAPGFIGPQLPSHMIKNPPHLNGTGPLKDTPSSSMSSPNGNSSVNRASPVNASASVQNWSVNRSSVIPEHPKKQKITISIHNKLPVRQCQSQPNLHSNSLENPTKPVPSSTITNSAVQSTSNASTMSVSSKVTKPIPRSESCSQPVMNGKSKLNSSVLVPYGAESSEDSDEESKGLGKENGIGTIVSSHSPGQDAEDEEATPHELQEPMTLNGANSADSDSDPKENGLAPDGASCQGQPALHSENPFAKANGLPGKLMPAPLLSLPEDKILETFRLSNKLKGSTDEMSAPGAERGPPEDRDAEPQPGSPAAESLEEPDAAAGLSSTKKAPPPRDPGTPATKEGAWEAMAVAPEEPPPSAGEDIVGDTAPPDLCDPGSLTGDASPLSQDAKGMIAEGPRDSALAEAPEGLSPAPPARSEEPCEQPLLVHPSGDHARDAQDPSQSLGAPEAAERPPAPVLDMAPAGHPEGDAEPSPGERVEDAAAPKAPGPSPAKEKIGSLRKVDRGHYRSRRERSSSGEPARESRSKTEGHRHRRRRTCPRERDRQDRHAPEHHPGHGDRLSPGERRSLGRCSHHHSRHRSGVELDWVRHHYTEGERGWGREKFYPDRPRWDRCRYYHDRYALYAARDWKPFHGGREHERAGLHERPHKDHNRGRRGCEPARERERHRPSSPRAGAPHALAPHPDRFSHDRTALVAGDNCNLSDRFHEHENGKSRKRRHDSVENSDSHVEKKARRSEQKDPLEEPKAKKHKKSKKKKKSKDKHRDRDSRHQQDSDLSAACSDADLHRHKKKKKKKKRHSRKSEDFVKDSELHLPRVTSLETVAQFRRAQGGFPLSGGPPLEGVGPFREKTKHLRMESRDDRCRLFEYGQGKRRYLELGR
Procedure, shortened: (§1)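 Labelled DUBs were enriched with NeutrAvidin, digested with LysC and trypsin, and run by diaPASEF LC-MS/MS. The labelling used Biotin-Ahx-Ub-VS at 0.5 µM final for 1 h on HEK293T lysate (495 µg per sample) previously treated in triplicate with fragment at 200 µM or vehicle for 3 h. Values are average log2 fragment/vehicle ratios by unpaired t-test on global-median-normalised Spectronaut quantities of proteins with ≥2 unique peptides.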

USP46 = USP46 (UniProt P62068)
USP46, sequence (P62068 whole entry): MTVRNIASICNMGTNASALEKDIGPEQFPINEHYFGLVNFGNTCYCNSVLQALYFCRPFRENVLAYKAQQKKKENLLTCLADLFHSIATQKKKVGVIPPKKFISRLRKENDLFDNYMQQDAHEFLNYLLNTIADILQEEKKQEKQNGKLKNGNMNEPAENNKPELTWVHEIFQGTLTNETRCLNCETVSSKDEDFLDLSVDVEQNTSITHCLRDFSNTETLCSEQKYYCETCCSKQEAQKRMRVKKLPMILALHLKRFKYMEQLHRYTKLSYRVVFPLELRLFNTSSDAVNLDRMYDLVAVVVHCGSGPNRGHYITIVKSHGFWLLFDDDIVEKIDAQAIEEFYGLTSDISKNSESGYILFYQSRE
Procedure, shortened: as §1

USP47 = molecular target: T2, USP47 (UniProt Q96K76)
T2 sequence (whole entry): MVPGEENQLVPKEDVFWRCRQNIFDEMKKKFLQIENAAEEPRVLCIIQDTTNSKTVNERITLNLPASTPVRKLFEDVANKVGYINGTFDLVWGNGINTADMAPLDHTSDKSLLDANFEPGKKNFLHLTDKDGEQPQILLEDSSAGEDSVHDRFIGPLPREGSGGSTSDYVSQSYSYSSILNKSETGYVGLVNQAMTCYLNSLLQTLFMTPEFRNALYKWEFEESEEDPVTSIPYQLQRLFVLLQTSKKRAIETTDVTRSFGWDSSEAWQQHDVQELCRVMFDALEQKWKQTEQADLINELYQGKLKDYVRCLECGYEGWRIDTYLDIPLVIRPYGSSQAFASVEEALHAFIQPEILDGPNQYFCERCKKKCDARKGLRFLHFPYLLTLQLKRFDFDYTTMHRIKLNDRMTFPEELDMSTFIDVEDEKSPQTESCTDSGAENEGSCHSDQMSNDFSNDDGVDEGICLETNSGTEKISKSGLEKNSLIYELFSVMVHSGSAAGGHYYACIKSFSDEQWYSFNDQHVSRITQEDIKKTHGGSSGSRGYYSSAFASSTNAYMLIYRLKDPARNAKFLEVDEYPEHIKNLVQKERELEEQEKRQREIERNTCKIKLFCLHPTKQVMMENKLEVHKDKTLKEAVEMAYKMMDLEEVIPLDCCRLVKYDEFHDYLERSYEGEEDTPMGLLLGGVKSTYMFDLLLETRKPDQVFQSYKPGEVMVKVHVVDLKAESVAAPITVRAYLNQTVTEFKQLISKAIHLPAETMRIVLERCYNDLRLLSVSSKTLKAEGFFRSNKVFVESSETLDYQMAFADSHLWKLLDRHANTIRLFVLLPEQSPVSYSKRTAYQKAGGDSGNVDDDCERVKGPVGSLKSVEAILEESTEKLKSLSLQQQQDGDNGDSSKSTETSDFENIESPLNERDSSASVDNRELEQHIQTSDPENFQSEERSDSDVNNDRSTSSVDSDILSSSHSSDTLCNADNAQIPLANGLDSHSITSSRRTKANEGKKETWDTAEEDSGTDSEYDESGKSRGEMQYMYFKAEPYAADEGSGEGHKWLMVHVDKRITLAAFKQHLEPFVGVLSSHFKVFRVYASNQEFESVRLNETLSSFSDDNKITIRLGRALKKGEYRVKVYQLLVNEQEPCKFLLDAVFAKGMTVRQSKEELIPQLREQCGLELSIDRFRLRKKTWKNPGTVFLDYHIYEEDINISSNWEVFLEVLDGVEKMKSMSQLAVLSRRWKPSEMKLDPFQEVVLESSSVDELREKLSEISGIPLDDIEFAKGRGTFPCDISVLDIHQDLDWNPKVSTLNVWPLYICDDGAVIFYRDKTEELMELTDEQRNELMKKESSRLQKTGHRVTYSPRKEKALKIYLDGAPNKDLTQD
Procedure, shortened: as §1

USP48 = molecular target: T3, USP48 (UniProt Q86UV5)
T3 sequence (whole entry): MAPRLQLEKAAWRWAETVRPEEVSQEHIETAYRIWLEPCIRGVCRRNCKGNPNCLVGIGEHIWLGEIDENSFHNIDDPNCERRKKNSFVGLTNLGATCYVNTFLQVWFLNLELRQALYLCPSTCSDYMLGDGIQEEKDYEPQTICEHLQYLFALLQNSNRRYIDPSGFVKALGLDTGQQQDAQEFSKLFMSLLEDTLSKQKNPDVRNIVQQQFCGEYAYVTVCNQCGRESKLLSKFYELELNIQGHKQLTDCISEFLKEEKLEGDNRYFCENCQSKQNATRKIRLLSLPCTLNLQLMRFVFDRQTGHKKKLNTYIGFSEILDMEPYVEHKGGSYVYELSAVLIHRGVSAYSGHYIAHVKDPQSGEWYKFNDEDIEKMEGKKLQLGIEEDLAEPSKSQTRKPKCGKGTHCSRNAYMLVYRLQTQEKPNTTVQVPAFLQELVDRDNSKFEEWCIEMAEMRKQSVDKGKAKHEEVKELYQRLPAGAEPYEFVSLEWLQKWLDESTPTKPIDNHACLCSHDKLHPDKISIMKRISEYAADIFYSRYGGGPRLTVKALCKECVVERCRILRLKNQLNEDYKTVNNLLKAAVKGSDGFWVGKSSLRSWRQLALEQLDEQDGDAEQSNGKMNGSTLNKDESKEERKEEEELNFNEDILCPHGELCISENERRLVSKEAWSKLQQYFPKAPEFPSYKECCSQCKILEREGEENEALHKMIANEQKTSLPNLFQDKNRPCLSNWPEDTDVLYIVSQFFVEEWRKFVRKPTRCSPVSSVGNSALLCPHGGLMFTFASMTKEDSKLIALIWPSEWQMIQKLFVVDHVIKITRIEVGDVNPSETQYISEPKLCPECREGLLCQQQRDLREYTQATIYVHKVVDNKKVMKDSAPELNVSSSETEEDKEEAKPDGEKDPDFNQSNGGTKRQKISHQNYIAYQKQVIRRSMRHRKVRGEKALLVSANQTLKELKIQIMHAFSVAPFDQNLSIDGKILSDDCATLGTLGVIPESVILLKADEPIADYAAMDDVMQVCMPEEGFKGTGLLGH
Procedure, shortened: as §1

USP5 = molecular target: T4, USP5 (UniProt P45974)
T4 sequence (whole entry): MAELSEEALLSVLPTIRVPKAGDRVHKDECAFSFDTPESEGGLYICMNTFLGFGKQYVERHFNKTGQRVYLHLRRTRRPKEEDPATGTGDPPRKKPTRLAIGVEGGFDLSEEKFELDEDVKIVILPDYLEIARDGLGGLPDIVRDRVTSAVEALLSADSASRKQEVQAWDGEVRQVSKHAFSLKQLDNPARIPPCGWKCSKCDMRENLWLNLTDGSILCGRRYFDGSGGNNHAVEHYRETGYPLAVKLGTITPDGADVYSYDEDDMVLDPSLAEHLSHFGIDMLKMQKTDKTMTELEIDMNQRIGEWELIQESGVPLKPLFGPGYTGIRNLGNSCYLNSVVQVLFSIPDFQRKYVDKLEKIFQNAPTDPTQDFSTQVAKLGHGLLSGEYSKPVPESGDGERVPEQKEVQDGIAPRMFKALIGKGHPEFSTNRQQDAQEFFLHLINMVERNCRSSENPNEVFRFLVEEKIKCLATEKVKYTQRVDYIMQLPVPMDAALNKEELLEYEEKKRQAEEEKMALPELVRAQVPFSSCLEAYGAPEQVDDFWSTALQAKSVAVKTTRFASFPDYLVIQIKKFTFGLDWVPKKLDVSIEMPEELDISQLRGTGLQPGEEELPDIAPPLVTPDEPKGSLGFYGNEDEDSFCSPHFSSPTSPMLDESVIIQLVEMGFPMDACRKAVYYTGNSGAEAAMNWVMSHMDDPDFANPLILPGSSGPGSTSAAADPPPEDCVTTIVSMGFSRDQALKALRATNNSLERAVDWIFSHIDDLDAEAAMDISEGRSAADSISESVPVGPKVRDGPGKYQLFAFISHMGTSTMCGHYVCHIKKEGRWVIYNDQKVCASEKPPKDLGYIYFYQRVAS
Procedure, shortened: as §1

USP54 = USP54 (UniProt Q70EL1)
USP54, sequence (Q70EL1 whole entry): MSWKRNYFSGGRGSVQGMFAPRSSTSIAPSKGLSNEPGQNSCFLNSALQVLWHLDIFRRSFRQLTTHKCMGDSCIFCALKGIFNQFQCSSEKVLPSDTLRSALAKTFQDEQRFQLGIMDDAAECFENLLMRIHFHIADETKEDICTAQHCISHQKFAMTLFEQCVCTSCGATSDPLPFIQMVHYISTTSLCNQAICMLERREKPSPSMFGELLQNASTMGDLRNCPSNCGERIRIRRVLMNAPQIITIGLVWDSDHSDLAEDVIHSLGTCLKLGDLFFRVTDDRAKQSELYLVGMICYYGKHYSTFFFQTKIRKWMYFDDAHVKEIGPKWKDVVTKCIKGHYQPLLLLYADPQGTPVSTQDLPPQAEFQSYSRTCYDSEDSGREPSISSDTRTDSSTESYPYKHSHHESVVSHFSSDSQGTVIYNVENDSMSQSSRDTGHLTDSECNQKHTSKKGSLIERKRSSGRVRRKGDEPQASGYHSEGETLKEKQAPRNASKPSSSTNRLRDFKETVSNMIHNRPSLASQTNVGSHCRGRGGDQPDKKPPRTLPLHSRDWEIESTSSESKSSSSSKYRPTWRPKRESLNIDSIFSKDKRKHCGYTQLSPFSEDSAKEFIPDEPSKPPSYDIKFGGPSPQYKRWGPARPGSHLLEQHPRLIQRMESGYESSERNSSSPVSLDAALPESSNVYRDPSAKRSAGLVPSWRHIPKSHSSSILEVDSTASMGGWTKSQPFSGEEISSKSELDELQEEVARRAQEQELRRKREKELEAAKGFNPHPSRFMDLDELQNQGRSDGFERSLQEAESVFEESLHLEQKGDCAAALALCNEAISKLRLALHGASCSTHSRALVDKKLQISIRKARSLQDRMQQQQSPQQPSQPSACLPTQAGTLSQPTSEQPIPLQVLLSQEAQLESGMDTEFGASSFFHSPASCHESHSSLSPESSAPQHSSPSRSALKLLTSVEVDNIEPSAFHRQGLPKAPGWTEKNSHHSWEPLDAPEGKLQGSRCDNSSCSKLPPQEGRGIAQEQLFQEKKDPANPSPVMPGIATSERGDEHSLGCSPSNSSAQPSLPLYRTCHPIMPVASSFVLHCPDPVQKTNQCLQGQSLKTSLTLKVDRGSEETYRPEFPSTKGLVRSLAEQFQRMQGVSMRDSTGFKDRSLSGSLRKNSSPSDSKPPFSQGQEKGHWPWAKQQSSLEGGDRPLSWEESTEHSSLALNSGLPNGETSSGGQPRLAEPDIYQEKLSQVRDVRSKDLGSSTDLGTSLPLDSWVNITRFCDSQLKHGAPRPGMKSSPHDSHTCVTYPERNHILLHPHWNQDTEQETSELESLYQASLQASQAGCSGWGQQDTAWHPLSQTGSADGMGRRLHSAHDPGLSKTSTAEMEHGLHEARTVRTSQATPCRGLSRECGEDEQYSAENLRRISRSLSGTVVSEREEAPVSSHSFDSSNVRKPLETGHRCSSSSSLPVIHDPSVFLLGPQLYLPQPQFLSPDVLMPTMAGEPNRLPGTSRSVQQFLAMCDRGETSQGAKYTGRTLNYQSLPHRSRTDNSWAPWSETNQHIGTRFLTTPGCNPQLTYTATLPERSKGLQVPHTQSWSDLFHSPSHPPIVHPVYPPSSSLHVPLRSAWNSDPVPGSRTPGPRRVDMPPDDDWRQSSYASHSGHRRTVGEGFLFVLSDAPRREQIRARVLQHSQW
Procedure, shortened: as §1

USP7 = USP7 (UniProt Q93009)
Procedure, shortened: as §1

USP8 = molecular target: T5, USP8 (UniProt P40818)
T5 sequence (whole entry): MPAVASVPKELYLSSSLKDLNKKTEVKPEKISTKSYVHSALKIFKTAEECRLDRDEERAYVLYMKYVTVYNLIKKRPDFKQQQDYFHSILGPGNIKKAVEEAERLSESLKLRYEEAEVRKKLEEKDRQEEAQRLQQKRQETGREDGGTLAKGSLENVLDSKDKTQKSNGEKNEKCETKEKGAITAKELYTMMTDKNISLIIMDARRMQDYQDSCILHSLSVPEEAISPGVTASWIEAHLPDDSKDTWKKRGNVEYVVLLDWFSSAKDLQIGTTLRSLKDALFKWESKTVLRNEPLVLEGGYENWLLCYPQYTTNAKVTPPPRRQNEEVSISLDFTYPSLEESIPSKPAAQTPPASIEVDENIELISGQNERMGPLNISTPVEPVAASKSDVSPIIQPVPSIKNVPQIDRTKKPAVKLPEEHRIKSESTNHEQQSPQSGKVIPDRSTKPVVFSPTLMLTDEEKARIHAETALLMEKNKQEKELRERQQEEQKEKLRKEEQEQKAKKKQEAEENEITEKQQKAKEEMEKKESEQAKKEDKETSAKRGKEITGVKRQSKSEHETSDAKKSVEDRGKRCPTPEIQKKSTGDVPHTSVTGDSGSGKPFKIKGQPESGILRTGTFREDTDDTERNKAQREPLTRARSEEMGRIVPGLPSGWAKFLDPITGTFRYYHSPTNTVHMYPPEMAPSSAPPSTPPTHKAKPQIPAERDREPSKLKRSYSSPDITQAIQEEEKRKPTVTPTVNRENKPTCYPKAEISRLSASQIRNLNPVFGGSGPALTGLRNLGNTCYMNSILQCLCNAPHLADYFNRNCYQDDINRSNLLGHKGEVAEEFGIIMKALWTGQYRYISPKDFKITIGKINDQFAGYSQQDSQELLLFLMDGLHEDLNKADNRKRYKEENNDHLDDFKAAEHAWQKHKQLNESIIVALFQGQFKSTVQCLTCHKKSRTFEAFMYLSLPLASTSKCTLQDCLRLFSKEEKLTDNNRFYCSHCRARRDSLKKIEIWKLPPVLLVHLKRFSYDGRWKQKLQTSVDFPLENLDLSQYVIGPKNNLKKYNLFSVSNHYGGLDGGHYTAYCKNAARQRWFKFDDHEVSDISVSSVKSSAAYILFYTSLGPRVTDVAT
Procedure, shortened: as §1

USP9X = USP9X (UniProt Q93008)
USP9X, sequence (Q93008 whole entry): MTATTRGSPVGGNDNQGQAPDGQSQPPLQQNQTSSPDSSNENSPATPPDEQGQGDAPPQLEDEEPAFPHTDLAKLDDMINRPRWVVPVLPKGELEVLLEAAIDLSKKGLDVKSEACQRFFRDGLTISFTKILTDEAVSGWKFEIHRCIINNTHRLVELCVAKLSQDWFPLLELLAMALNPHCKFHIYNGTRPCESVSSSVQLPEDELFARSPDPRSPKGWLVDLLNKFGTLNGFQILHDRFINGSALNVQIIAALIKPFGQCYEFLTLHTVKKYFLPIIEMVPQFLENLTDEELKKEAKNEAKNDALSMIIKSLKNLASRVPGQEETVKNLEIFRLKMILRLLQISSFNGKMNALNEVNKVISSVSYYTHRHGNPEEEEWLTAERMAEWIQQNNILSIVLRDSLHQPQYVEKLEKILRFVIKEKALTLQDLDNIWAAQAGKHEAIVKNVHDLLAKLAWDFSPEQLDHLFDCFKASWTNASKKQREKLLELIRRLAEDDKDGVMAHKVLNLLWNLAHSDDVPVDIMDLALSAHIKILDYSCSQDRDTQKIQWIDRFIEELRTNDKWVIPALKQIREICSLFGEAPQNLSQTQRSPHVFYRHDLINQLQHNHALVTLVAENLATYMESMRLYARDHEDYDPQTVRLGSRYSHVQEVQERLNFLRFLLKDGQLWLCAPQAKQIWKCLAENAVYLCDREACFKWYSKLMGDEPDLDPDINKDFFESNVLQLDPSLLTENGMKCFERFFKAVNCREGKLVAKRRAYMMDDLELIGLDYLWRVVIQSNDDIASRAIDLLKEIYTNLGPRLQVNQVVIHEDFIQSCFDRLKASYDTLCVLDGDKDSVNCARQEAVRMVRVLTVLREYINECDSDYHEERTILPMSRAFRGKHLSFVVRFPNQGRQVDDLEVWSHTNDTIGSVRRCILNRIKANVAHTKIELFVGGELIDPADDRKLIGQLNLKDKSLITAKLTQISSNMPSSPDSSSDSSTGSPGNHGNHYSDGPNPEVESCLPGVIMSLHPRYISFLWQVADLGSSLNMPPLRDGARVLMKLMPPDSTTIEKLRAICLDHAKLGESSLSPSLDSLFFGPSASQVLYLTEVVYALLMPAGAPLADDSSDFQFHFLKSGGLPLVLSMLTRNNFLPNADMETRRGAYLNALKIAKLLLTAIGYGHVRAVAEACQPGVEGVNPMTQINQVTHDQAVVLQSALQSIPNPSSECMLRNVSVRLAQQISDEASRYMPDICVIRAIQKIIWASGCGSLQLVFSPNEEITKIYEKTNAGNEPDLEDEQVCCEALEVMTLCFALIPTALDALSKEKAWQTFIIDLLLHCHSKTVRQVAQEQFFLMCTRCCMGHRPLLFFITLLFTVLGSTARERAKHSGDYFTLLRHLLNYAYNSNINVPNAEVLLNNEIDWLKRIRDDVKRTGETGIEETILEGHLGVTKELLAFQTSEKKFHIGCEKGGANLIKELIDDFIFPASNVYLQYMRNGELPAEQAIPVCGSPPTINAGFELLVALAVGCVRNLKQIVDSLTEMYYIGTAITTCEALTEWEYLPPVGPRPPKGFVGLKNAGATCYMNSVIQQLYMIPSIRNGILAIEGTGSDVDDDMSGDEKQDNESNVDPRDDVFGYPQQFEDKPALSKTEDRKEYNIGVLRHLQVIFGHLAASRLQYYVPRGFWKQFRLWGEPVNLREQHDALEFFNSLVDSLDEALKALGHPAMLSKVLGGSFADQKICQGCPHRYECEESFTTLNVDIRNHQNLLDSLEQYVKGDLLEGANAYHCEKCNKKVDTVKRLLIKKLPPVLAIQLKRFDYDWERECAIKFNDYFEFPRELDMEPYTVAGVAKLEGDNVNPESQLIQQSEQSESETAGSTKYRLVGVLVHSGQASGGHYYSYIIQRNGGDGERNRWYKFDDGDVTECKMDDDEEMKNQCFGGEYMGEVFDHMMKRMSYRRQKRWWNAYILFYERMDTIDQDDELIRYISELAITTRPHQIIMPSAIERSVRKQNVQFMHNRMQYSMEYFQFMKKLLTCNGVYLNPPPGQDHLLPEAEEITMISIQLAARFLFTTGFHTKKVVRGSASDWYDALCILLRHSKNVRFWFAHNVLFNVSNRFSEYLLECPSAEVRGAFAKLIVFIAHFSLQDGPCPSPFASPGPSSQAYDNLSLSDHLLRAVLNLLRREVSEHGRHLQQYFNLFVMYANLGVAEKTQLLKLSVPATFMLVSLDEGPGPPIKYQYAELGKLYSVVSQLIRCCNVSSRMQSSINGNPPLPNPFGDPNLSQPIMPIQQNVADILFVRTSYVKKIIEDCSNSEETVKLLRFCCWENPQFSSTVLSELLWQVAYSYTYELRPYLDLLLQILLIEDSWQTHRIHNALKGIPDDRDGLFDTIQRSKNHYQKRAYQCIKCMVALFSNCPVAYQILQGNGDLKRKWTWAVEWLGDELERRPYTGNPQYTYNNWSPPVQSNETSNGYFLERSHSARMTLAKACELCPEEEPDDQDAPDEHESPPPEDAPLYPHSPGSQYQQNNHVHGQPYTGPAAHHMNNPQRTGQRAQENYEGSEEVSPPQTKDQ
Procedure, shortened: as §1

UniProt O00487 = molecular target: UniProt O00487
UniProt O00487, sequence (O00487 whole entry): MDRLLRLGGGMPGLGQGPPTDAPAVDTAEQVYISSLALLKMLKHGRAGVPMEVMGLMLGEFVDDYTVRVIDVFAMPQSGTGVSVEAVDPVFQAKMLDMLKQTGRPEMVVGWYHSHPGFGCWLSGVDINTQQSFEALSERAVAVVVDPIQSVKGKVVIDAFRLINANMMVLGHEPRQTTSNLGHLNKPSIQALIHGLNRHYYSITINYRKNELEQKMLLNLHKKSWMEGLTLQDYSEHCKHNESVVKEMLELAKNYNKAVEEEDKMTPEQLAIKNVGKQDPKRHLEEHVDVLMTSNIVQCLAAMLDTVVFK
Procedure, shortened: as §1

Measured: log2 ratio of Biotin-Ahx-Ub-VS probe labelling

O=C(CCl)NCCC1COCCO1 (stereo not given)
inactive: USP42 0.357 | USP46 -0.000444 | USP47 -0.101 | USP48 -0.171 | USP5 -0.0923 | USP54 0.157 | USP7 -0.157 | USP8 -0.26 | USP9X -0.131 | UniProt O00487 -0.1

— the supplement of paper PMC11732987, “Enantioselective OTUD7B fragment discovery through chemoproteomics screening and high-throughput optimisation” (Communications Chemistry, 2025)
